# High-throughput results as filed in PubChem BioAssay.
# In the library only some 3.2% were active in any assay of this set; here they are far more common.
# ANO1 activ = activators or potentiators of mouse TMEM16A chloride channel; Q8BHY3; HEK293 TMEM16A/YFP-H148Q/I152L, iodide quench fluorescence; hits give low values; B-score at 10 µM; hit rate 0.3% among 340,000; AID 623877;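 active means fluorescence-ratio B-score plate-corrected deviation score at least 3 library SD below zero, with starting fluorescence score within 5 deviations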;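 further: channel opened by trigger with iodide after compound preincubation; score built on the fluorescence ratio of max minus min over baseline; more negative score means more quench and so TMEM16A activation or potentiation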
# HDAC3 inh = blocks human histone deacetylase 3. inhibition, % at 8.3 µM. AID 2718. recombinant HDAC3, fluorogenic peptide/trypsin coupled, fluorescence. hit rate 0.15% among 320,000; in the data active means inhibition above about 26%, passing the limit was not always enough
# PHOSPHO1 block = PHOSPHO1 (human) inhibition; AID 1565; Q8TCT1; hit rate 1.1% among 290,000; inhibition, % at 13.3 µM; recombinant PHOSPHO1, absorbance phosphatase assay; in the data active means inhibition above about 60%
# CHT block = inhibits the human high affinity choline transporter | Q9GZV3 | hit rate 0.86% among 310,000 | AID 488975 | CHT-expressing cells, membrane potential dye, choline response; hits give low values | B-score at 10 µM;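 active means B-score over 3 SD under the library average, and starting fluorescence ratio not unusually high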;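 further: choline stimulus applied at its EC90 after an EC20 pre-addition; B-score computed on integrated fluorescence ratio after choline addition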
# Target sequence (Q9GZV3 whole entry, looked up): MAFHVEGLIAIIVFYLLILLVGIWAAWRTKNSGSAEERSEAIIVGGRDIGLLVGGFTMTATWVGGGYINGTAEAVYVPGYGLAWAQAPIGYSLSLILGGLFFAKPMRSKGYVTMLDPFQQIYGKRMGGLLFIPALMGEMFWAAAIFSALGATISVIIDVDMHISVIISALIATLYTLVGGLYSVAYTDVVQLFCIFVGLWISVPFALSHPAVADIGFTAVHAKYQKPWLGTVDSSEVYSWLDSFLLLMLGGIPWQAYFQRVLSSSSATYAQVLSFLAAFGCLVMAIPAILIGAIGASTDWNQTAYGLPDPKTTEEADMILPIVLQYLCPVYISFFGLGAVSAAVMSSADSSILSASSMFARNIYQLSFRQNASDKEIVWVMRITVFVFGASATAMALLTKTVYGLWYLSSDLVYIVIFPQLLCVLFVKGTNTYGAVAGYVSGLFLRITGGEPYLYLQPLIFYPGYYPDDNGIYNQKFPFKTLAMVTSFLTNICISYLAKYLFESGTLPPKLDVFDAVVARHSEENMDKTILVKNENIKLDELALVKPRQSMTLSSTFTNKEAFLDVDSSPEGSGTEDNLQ
# ANO1 block = blocks the mouse calcium-activated chloride channel TMEM16A; hit rate 1.2% among 310,000; HEK293 TMEM16A/YFP iodide influx fluorescence, ionomycin; Q8BHY3; normalized B-score (activity score, 25-100; higher = stronger inhibition) at 10 µM;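 active means ratio plate-corrected score three or more library SD toward inhibition, starting fluorescence score within five deviations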;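 further: score derived from kinetic fluorescence span divided by baseline fluorescence per well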
# CHT allo act = human CHT allosteric activation | hit rate 0.49% among 310,000 | Q9GZV3 | CHT-expressing cells, membrane potential dye, choline EC20; hits give high values; LV-AA mutant CHT in HEK293 cells | AID 488977 | B-score at 10 µM;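 active means initial fluorescence not abnormally high and integrated response B-score, plate-corrected, over 3 SD above library mean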
# CHT activ conf = human CHT activation, confirmatory screen; hit rate 91% among 2,500; AID 504833; CHT-expressing cells, membrane potential dye fluorescence (FDSS); % of choline EC20–EC90 response window; HEK293 expressing CHT LV-AA mutant; choline added at its EC20; shares compounds with CHT allo act; activation, % at 10 µM;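 active means primary screen active, with duplicate mean activation above negative control mean plus 3 SD, cut at about 11% in these data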
# HEK293 MP dye = counter-screen for CHT activators: effect in parental HEK293 cells | AID 623908 | hit rate 62% among 2,500 | membrane potential dye fluorescence (FDSS); measured after EC20 choline addition | ratio readout change at 10 µM, hits read low | shares compounds with CHT allo act;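 active means duplicate-averaged ratio beyond 3 SD from buffer wells, up or down, though filed actives are nearly all decreases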
# A number is an active result; . = inactive; ? = inconclusive; / = no result shown.
SMILES,ANO1 activ,HDAC3 inh,PHOSPHO1 block,CHT block,ANO1 block,CHT allo act,CHT activ conf,HEK293 MP dye
Cc1cc(C)n2[nH]c(=O)c(N=Nc3cccc(C(F)(F)F)c3)c2n1,.,.,.,.,.,7.21,36.7,-73.6
CCCCCCn1c(CN2CCN(Cc3ccccc3)CC2)nc2c1c(=O)n(C)c(=O)n2C,.,.,.,.,.,.,24.4,.
Cc1cccn2c(=O)c3cc(C(=O)NC4CCCC4)c(=N)n(C4CCCC4)c3nc12,.,.,.,.,.,.,33.8,-38.8
CCCN(CC(=O)Nc1ccccc1C)C(=O)c1ccc(C)c(S(=O)(=O)N2CCCCC2)c1,.,.,/,.,.,.,14,.
Cc1cc(C2C(=O)c3ccccc3C2=O)c(C)c(C)c1C,.,.,/,.,.,.,/,/
O=C(CCCN1C(=O)c2cccc3cccc(c23)C1=O)N1CCN(c2ccccc2)CC1,.,.,.,.,.,.,/,/
Cc1ccccc1C[n+]1cccc2ccccc21,.,.,/,.,.,7,52,-42
Oc1ccccc1-c1nc(NCc2ccco2)c2ccccc2n1,.,.,.,.,.,.,/,/
Cc1ccc(C(c2sc3ncnn3c2O)N2CCC(C)CC2)cc1 (centres undefined),.,.,.,.,.,.,/,/
CCOc1ccccc1/C=N/NC(=O)Cc1csc(Nc2cccc(C(F)(F)F)c2)n1,.,.,.,.,.,.,/,/
O=C(NNc1nc2ccccc2o1)c1ccccc1,.,.,.,.,.,.,/,/
Cc1c(CCOC(=O)c2cc([N+](=O)[O-])cc([N+](=O)[O-])c2)sc[n+]1CC(=O)c1ccccc1,.,.,.,.,.,.,32,.
CN(CC(=O)Nc1cccc(F)c1)C(=O)c1cc([N+](=O)[O-])ccc1N1CCCCC1,.,.,/,.,.,.,17.4,.
COc1cc(C)ccc1OCCCOc1ccccc1Br,.,.,.,.,.,.,/,/
Cc1ccc(N2CN(Cc3ccco3)CNC2=S)cc1,.,.,.,.,.,.,/,/
CCCCN(C)C(=S)Nc1ccc2nc(N3CCN(CC)CC3)cc(C)c2c1,.,.,.,.,.,.,/,/
COc1ccc(C(=O)Nc2nnc(S(=O)(=O)Cc3ccc(F)cc3)s2)cc1,.,.,.,.,.,.,/,/
CCCC[C@H]1COCCS(=O)(=O)N1Cc1cccc([N+](=O)[O-])c1,.,.,.,.,.,6.5,13,.
NC(=O)C1(Nc2ccc(-c3ccc(Cl)cc3)cc2)CCCC1,.,/,/,/,/,/,/,/
COc1ccccc1Cn1c(=S)[nH]c2cc(C(=O)N3CCN(c4ccccc4OC)CC3)ccc2c1=O,.,.,.,.,.,.,/,/
Cn1c(N)c(C(=O)COC(=O)c2ccc(Cl)nc2)c(=O)n(C)c1=O,.,.,.,.,.,7.5,22,-31
CCCN1C2=NCCN2c2ccccc21,.,.,.,.,.,6.4,41,-36
CC(Sc1nnnn1C)C(=O)Nc1ccc(N2CCOCC2)cc1 (centres undefined),.,.,.,.,.,.,/,/
CCCCCCCC(=O)N1CCN(c2cc3c(cc2F)c(=O)c(C(=O)O)cn3CC)CC1,.,.,.,.,.,.,/,/
O=C(COc1cccc2cccnc12)Nc1cccc(S(=O)(=O)N2CCCC2)c1,.,.,/,/,/,/,/,/
SMILES,ANO1 activ,HDAC3 inh,PHOSPHO1 block,CHT block,ANO1 block,CHT allo act,CHT activ conf,HEK293 MP dye
Cn1c(-c2ccc3c(c2)OCO3)cnc1NCc1ccc(Cl)cc1,.,.,.,.,.,.,/,/
C[C@H](C(=O)NCc1ccccc1)C(=O)c1ccccc1,.,.,.,.,.,.,/,/
Cc1cc(NCCN2CCOCC2)c2ccc3ccccc3c2n1,.,.,.,.,.,6.76,39.4,-41.1
O=C(COC(=O)c1cc[n+]([O-])cc1)Nc1ccc([N+](=O)[O-])cc1Cl,.,.,.,.,.,11.8,61.5,-78.9
O=c1[nH]cnc2c1nc(NCc1ccccc1)n2C1O[C@@H](CO)[C@H](O)[C@@H]1O (some centres undefined),.,.,.,.,.,.,/,/
COc1ccc(-c2nnc(SCC(=O)N3CCN(c4ccccc4)CC3)o2)cc1OC,.,.,.,.,.,.,/,/
CCN1CCc2c(sc(NC(=O)c3ccc(S(=O)(=O)N4CCOCC4)cc3)c2C(N)=O)C1,.,.,.,.,.,7.8,38.4,-41
C=CCOC(=O)C1=C(C)NC(SCC(=O)N(CC)CC)=C(C#N)C1c1ccccc1 (centres undefined),.,.,.,.,.,.,/,/
CCn1c2ccccc2c2cc(/C=N/n3cn[nH]c3=S)ccc21,.,.,.,.,.,.,/,/
COc1cc2c(cc1NC(=O)COCC(=O)O)oc1ccccc12,.,.,.,.,.,.,46,-45
Cc1ccc(C(=O)C[n+]2cccc3cc(C)ccc32)cc1,.,?,.,.,.,.,37.8,-34.9
Cc1ccc(NCC(=O)c2ccc([N+](=O)[O-])cc2)cc1,.,.,.,.,.,6.4,11,-23
C=C(C)C(=O)Nc1cccc(C2=NOC3(C2)C[C@@H](C(N)=O)N(C(=O)c2ccc(OC)cc2)C3)c1 (some centres undefined),.,.,.,.,.,.,/,/
CCOC(=O)N1CCN(c2cc(NCCC(=O)O)c3c4c(onc24)-c2ccccc2C3=O)CC1,-12,.,.,.,.,.,26,-60
O=C(CN1C(=O)NC2(CCCCC2)C1=O)Nc1ccc(Cl)c(S(=O)(=O)N2CCOCC2)c1,.,.,/,/,/,/,/,/
CCc1nnc(SCC(=O)Nc2ccc3c(c2)OCO3)n1CC,.,.,.,.,.,.,/,/
CN1CCN(c2c(F)cc3c(=O)c(C(=O)O)cn4c3c2SCC4)CC1,.,.,.,.,.,9.9,23.4,-69.3
Cc1c(C)c2ccc(OC(C)C(=O)NCCCn3ccnc3)c(C)c2oc1=O (centres undefined),.,.,.,.,.,.,62.1,-36.3
O=C(O)CN1C(=O)CSc2ccccc21,.,.,.,.,.,.,/,/
CO[C@H]1C=CO[C@@]2(C)Oc3c(C)c(O)c4c(O)c(c5c(c4c3C2=O)NC2(CCN(CC(C)C)CC2)N=5)=NC(=O)C(C)=CC=C[C@H](C)[C@H](O)[C@@H](C)[C@@H](O)[C@@H](C)[C@H](OC(C)=O)[C@@H]1C,/,.,.,.,.,.,/,/
CCN(CC)CCN(Cc1cc2ccc(C)c(C)c2[nH]c1=O)C(=S)NCc1ccco1,.,/,.,.,.,.,16,-25
O=C1[C@H](O)[C@@H](O)C(=O)N1Cc1ccccc1,.,.,.,.,.,.,/,/
N/C(=N\OC(=O)c1ccncc1)c1cccc([N+](=O)[O-])c1,.,.,.,.,.,7.26,37.3,-45.5
CCCCOC(=O)c1ccc(NC(C)=O)cc1,.,.,.,.,.,.,/,/
